About 1,300 (81%) of roughly 1,600 compounds were called active. The rule behind the calls is not given here. So high a share suggests a set chosen from earlier hits. Only a sample is shown. Results with a measured potency or affinity are listed apart.

This experiment in a line: non-specific 3'UTR reporter inhibition in Clone20-Shn3RL – cell-based, Renilla luciferase, cherry-picked, counter-screen for Shn3 inhibitor project, dose response (AID 624133).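 Note: 0% = neutral control wells and -100% = positive control wells.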 Conditions: Clone20-Shn3RL cells, Renilla luciferase luminescence, 24 h; at 35 µM (top of the series) unless noted.
For the molecule `CCn1nnc2cc(C(=O)Nc3cc(Cl)ccc3C)ccc21`, the activity change, negative = inhibition was -11.1%.
The value for `CCOC(=O)c1c(C)[nH]c(C(=O)COC(=O)[C@H](C)N2C(=O)C3CCCCC3C2=O)c1C` (some centres not stated) was -5%; that for `O=C(Nc1cccc(-c2ccc(N3CCCCC3)nn2)c1)C(F)(F)F` was -50%; that for `Nc1c(Br)cc2c(c1Br)C(O)c1ccccc1-2` (configuration not stated) was 22.2%.
With `CCCOc1ccc2oc(=O)c3c(c2c1)CCCN3C(=O)CN1CCN(c2ncccn2)CC1` the figure was 133%; with `COc1ccc(CN(C(=O)CSc2nnc(-c3ccc(F)cc3)o2)c2ccc(F)cc2)cc1`, 16.7%.
As to `CSc1cccc(NS(=O)(=O)c2ccc3c(c2)CCN3C(C)=O)c1`, the activity change, negative = inhibition stood at 400%.
The value for `COc1cc(SC)ccc1C(=O)Nc1nc2ccccc2[nH]1` was -90%; that for `Cc1cccc(CSc2cccc3cccnc23)c1` was 49.1%; that for `O=C(NCc1ccccc1C(F)(F)F)c1cccc2c1C(=O)c1ccc(N3CCC(N4CCCCC4)CC3)cc1S2(=O)=O` was -33.6%.
The value for `CC(C)n1c(/C=C/[C@@H](O)C[C@@H](O)CC(=O)O)c(-c2ccc(F)cc2)c2ccccc21` was -100%.
With `O=c1cc(-c2ccc(O)cc2)oc2ccc3ccccc3c12` the figure was 91.7%; with `Cn1cc([N+](=O)[O-])c(C(=O)Nc2sc3c(c2C#N)CCC3)n1`, -10.8%.
`O=C(COC(=O)/C=C/c1ccc(OC(F)F)cc1)Nc1ccc2[nH]c(=O)[nH]c2c1`: the activity change, negative = inhibition is -21.3%.
The value for `O=C(Nc1nc2cc3c(cc2s1)OCCO3)C1=COCCO1` was 45.8%; that for `Cc1cccc(-c2noc(CN(C(=O)C(c3ccccc3)c3ccccc3)C(C)C)n2)c1` was -29.9%.
For `CC1=NOC(=O)/C1=C\c1ccc(-c2ccccc2Br)o1`, the activity change, negative = inhibition was found to be 35.7%.
With `COc1ccc(NS(=O)(=O)c2ccc3ccccc3c2)c2ncccc12` the figure was 293%.
`Cc1nc2scc(C)n2c(=O)c1S(=O)(=O)Nc1ccc(N2CCOCC2)c(Cl)c1`: the activity change, negative = inhibition came out at 62.5%.
With `Nc1nnc(SCC(=O)Nc2ccc(N3CCOCC3)cc2)s1` the figure was 45.8%.
The value for `CCOc1cc(/C=C2\C(=O)ON=C2C)ccc1OCc1ccccc1` was -100%.
With `O=C(Nc1ccc(Cl)cc1)Nc1ccc(N2CCCC2)c(S(=O)(=O)Nc2ccccc2Cl)c1`, the activity change, negative = inhibition is -17.1% [at 16 µM].
With `COc1ccc(CNC(=O)C(c2ccc(C)cc2)N(Cc2cccs2)C(=O)c2ccc3c(c2)OCCO3)cc1` (configuration not stated) the figure was 50%; with `COc1ccc(CCNC(=O)CCC(=O)N2CCOc3ccc(Cl)cc32)cc1OC`, -107%; with `CCc1ccc(OCCNc2cc(N3CCNC(C)C3)ccc2[N+](=O)[O-])cc1` (configuration not stated), -83.3%.
Consider `O=S(=O)(c1ccc(Cl)cc1)n1ccc2cccnc21`, for which the activity change, negative = inhibition amounted to 6.94%.
As to `Cc1ccc(C)c(S(=O)(=O)Nc2ccc(-n3cnnn3)cc2)c1`, the activity change, negative = inhibition was 276%.
With `COc1ccc(C(=O)OCC(=O)Nc2ccc3[nH]c(=O)[nH]c3c2)cc1` the figure was 62.5%; with `Cc1ccccc1NC(=O)CSc1nc2ccccc2c(=O)n1C`, 10%; with `COc1ccc(N2C(=O)C(CC(=O)Nc3ccccc3)N(Cc3ccc(OC)c(OC)c3)C2=O)cc1` (configuration not stated), 84.7%.
With `CCCCC[C@H]1CN(Cc2ccc(OC)cc2)C(=O)[C@@H]1CC(=O)NCc1ccccc1` the figure was 196%; with `COCCn1c(C)cc(C2=NNC(=NC3CC3)SC2)c1C`, 10%.
As to `Cc1ccc(S(=O)(=O)Nc2cccc3ncccc23)s1`, the activity change, negative = inhibition was -66.7%.
Consider `COc1ccc(NS(=O)(=O)c2ccc(OC)c(N(C)S(=O)(=O)c3ccc(Cl)cc3)c2)cc1`, for which the activity change, negative = inhibition was -58.3%.
The value for `Cc1nc(SCC(=O)Nc2nc3ccccc3s2)c(C#N)c(C)c1C` was -8.33%; that for `Cc1ccc(NC(=O)c2cc3ccccc3oc2=O)cc1S(=O)(=O)N(C)C` was 45.2%.
With `Cc1cccc(C)c1NC(=O)CN(C)C(=O)c1cc(S(=O)(=O)N(C)C)ccc1N1CCCC1` the figure was 41.7%.
With `Cc1nc2ncnn2c(C)c1Cc1cccc(F)c1` the figure was 25%; with `Cn1cc(CN(CCO)Cc2cccs2)c(-c2cccc(Cl)c2)n1`, 16.7%; with `COc1ccc(C(=O)Cn2c(C(=O)/C=C/c3ccccc3)nc3ccccc32)cc1`, 170%.
As to `O=C(O)c1cccc(COc2ccccc2Cl)c1`, the activity change, negative = inhibition was -10%.
Take `COc1ccc(OCc2cccc(C(=O)O)c2)cc1`: the activity change, negative = inhibition turned out to be 107%.
The value for `Oc1c(C(c2cccs2)N2CCC3(CC2)OCCO3)sc2ncnn12` (configuration not stated) was 151%.
As to `COC(=O)[C@@]12CCCN1[C@H](c1ccc(-c3ccc(OC)cc3)cc1)[C@@H]1C(=O)N(C)C(=O)[C@@H]12`, the activity change, negative = inhibition is 47.2%.
In the case of `CCN1C(=O)[C@H]2[C@@H](c3ccc(-c4ccc(OC)cc4)cc3)N3CCC[C@@]3(C(=O)OC)[C@H]2C1=O`, the activity change, negative = inhibition was -39.3%.
For `CCCCN1CC(COCc2ccccc2)Oc2cccc(Oc3cc(C)c(C)c(C)c3)c2S1(=O)=O` (configuration not stated), the activity change, negative = inhibition amounted to 300%.
On to `CCCCN1CC(COCc2ccccc2)Oc2cccc(Oc3ccc(C)cc3)c2S1(=O)=O` (configuration not stated), for which the activity change, negative = inhibition is 130%.

Values taken from PubChem BioAssay AID624133 (Broad Institute, 2012).
